Measured values as given in PubChem BioAssay (EPA / NIEHS).
Where “and” joins values, the source holds several entries; their conditions need not be identical. Identical values can stand only once. Inconclusive results are not listed. More than one record can exist for a structure, and the calls need not agree. Calls of active or inactive are those of the source. The calls were made as follows, unless noted: active = hit-call score of the fitted dose curve at least 0.9, where 1 is the maximum; inactive = score below 0.9.

How the values were obtained:
[1] = read-out: sulfotransferase 2A1 (SULT2A1), SULT2A1 (gene 6822); experiment: LTEA_HepaRG_SULT2A1: Life Technologies and Expression Analysis (LTEA) Assay for sulfotransferase 2A1 (SULT2A1) using HepaRG (AID 2283531); details: mRNA level, 48 h; actives raise or lower the signal
Method in brief: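 Gene-expression endpoint in a human liver cell line: SULT2A1 mRNA change after 48 h chemical treatment, curves fitted in both directions relative to 0.5% DMSO vehicle. Concentrations spanned eight half-log steps from 100 uM.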

[2] = read-out: Transforming Growth Factor (TGFA), TGFA (gene 7039); experiment: LTEA_HepaRG_TGFA: Life Technologies and Expression Analysis (LTEA) Assay for Transforming Growth Factor (TGFA) using HepaRG (AID 2283532); details: mRNA level, 48 h; actives raise or lower the signal
Method in brief: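 TGFA transcript quantified by qRT-PCR (Fluidigm arrays) against three housekeeping genes, after 48 hours chemical treatment of HepaRG cells. Top concentration 100 uM with half-log dilutions, 8 points, duplicates, 0.5% DMSO.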

[3] = read-out: TIMP1, TIMP1 (gene 7076); experiment: LTEA_HepaRG_TIMP1: Life Technologies and Expression Analysis (LTEA) Assay for TIMP1 using HepaRG (AID 2283534); details: mRNA level, 48 h; actives raise or lower the signal;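 also: TaqMan qRT-PCR signal normalized to ACTB GAPDH and POLR2A housekeeping genes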
Method in brief: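 TIMP1 induction or repression in HepaRG cells after 48 h chemical exposure (eight concentrations, highest 100 uM), assessed by normalized qRT-PCR with bidirectional fitting to DMSO controls.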

[4] = read-out: Tumor necrosis factor receptor 1 (TNFRSF1A), TNFRSF1A (gene 7132); experiment: LTEA_HepaRG_TNFRSF1A: Life Technologies and Expression Analysis (LTEA) Assay for Tumor necrosis factor receptor 1 (TNFRSF1A) using HepaRG (AID 2283535); details: mRNA level, 48 h; actives raise or lower the signal
Method in brief: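 Assay uses 48 h chemical treatment of differentiated HepaRG monolayers, tested in duplicate at eight concentrations from 100 uM downward in 0.5% DMSO. mRNA is normalized to ACTB, GAPDH and POLR2A, with induction or suppression fitted relative to vehicle.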

[5] = read-out: Thyroid Hormone Responsive (THRSP), THRSP (gene 7069); experiment: LTEA_HepaRG_THRSP: Life Technologies and Expression Analysis (LTEA) Assay for Thyroid Hormone Responsive (THRSP) using HepaRG (AID 2283536); details: mRNA level, 48 h; actives raise or lower the signal
Method in brief: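 THRSP transcript quantified by Fluidigm qRT-PCR against three housekeeping genes after 48 h chemical exposure of HepaRG cells in serum-free induction medium; eight-point half-log series, top 100 uM, 0.5% DMSO vehicle, duplicate wells.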

[6] = read-out: Cellular tumor antigen p53 (Homo sapiens) (UniProt P04637); experiment: LTEA_HepaRG_TP53: Life Technologies and Expression Analysis (LTEA) Assay for Tumor Protein P53 (TP53) using HepaRG (AID 2283537); details: mRNA level, 48 h; actives raise or lower the signal
Method in brief: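 HepaRG, 48 h exposure, top 100 uM, half-log 8-point, 0.5% DMSO vehicle, duplicates. Read: TP53 mRNA by TaqMan qRT-PCR, normalised to ACTB/GAPDH/POLR2A; bidirectional fit vs DMSO.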

[7] = read-out: UDP glucuronosyltransferase (UGT1A1), UGT1A1 (gene 54658); experiment: LTEA_HepaRG_UGT1A1: Life Technologies and Expression Analysis (LTEA) Assay for UDP glucuronosyltransferase (UGT1A1) using HepaRG (AID 2283538); details: mRNA level, 48 h; actives raise or lower the signal
Method in brief: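 mRNA induction or loss of UGT1A1, by TaqMan qRT-PCR, in duplicate HepaRG wells after 48 h exposure to half-log dilutions topping at 100 uM; DMSO (0.5%) served as baseline.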

[8] = read-out: UDP glucuronosyltransferase (UGT1A6), UGT1A6 (gene 54578); experiment: LTEA_HepaRG_UGT1A6: Life Technologies and Expression Analysis (LTEA) Assay for UDP glucuronosyltransferase (UGT1A6) using HepaRG (AID 2283539); details: mRNA level, 48 h; actives raise or lower the signal
Method in brief: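 Measures mRNA change in HepaRG hepatic cells exposed 48 h to chemicals (eight-point, maximum 100 uM, 0.5% DMSO vehicle) in serum-free induction medium. Expression normalized to endogenous controls; DMSO served as negative control and baseline.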

[9] = read-out: X-box binding protein 1 (XBP1), XBP1 (gene 7494); experiment: LTEA_HepaRG_XBP1: Life Technologies and Expression Analysis (LTEA) Assay for X-box binding protein 1 (XBP1) using HepaRG (AID 2283540); details: mRNA level, 48 h; actives raise or lower the signal
Method in brief: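 Eight concentrations (half-log, highest 100 uM, 0.5% DMSO) tested in duplicate on HepaRG cells over 48 h in serum-free induction medium; qRT-PCR of XBP1 normalised to ACTB, GAPDH, POLR2A.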

[10] = biological target: Cellular tumor antigen p53 (Homo sapiens) (UniProt P04637); experiment: TOX21_p53_BLA_p2_ratio: Tox21 HCT-116 p53 Agonism Beta-lactamase Assay, Ratio, Phase 2 (AID 2283592; active = hit-call score of the fitted dose curve at least 0.9, where 1 is the maximum)
Chain of Cellular tumor antigen p53 (Homo sapiens) (P04637 whole entry, looked up): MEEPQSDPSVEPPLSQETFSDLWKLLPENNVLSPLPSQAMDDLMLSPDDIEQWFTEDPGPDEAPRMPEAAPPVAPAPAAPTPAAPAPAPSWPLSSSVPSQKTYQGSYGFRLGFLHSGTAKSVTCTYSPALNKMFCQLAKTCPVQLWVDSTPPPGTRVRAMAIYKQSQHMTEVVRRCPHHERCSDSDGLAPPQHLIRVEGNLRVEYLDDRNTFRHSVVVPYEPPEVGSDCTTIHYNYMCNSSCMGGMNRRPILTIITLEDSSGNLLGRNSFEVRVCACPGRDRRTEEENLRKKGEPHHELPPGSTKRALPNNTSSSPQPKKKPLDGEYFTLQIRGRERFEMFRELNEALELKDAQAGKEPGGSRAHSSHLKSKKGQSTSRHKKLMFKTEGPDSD
Method in brief: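 DMSO-normalized, positive-direction endpoint derived from the 460 nm/530 nm FRET ratio in HCT116 p53 beta-lactamase reporter cells exposed 16 h at 37C and loaded with CCF4-AM for 2 h.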

[11] = TOX21_p53_BLA_p3_viability: Viability Assessment in the Tox21 HCT-116 p53 Agonism Beta-lactamase Assay, Phase 3 (AID 2283593; active = hit-call score of the fitted dose curve at least 0.9, where 1 is the maximum;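 also: cells exposed to compound for 16 h before reading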)
Method in brief: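 Cellular ATP was quantified by CellTiter-Glo luminescence, read after 30 min at room temperature. Beforehand, HCT116 cells (4000/well) received compound 5 h post-seeding, 217-fold diluted from DMSO, then incubated 16 h at 37C.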

[12] = biological target: Cellular tumor antigen p53 (Homo sapiens) (UniProt P04637); experiment: TOX21_p53_BLA_p3_ratio: Tox21 HCT-116 p53 Agonism Beta-lactamase Assay, Ratio, Phase 3 (AID 2283596; active = hit-call score of the fitted dose curve at least 0.9, where 1 is the maximum)
Method in brief: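 Cells were seeded at 4000/well, rested 5 h at 37C, then dosed with DMSO compound solutions (217-fold dilution) for 16 h. CCF4-AM substrate was loaded for 2 h at room temperature, and the 460/530 nm emission ratio was fitted for gain of signal versus DMSO.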

[13] = TOX21_p53_BLA_p4_viability: Viability Assessment in the Tox21 HCT-116 p53 Agonism Beta-lactamase Assay, Phase 4 (AID 2283597; active = hit-call score of the fitted dose curve at least 0.9, where 1 is the maximum;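 also: hits lower the luminescence signal meaning cytotoxicity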)
Method in brief: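 In this multiplexed secondary endpoint, HCT116 cells (4000 per well, compound at 5 h, 16 h treatment) received CellTiter-Glo after the beta-lactamase read. Luminescence after 30 min RT reflects ATP, and falling signal marks cytotoxicity.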

[14] = biological target: Cellular tumor antigen p53 (Homo sapiens) (UniProt P04637); experiment: TOX21_p53_BLA_p5_ratio: Tox21 HCT-116 p53 Agonism Beta-lactamase Assay, Ratio, Phase 5 (AID 2283599; active = hit-call score of the fitted dose curve at least 0.9, where 1 is the maximum)
Method in brief: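 Beta-lactamase reporter ratio (blue 460 nm over green 530 nm, 405 nm excitation) after 2 h CCF4-AM loading, in HCT-116 cells exposed 16 h at 37 C to compounds pinned at 217-fold dilution. Increases relative to DMSO baseline scored.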

[15] = TOX21_p53_BLA_p5_viability: Viability Assessment in the Tox21 HCT-116 p53 Agonism Beta-lactamase Assay, Phase 5 (AID 2283600; active = hit-call score of the fitted dose curve at least 0.9, where 1 is the maximum)
Method in brief: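 Here cell health was gauged by ATP levels in wells holding 4000 cells, each treated 16 h with DMSO-delivered compounds at 217-fold dilution; reduced luminescence marked toxicity.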

[16] = biological target: Cellular tumor antigen p53 (Homo sapiens) (UniProt P04637); experiment: TOX21_p53_BLA_p4_ratio: Tox21 HCT-116 p53 Agonism Beta-lactamase Assay, Ratio, Phase 4 (AID 2283601; active = hit-call score of the fitted dose curve at least 0.9, where 1 is the maximum)
Method in brief: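 Signal is the blue/green (460nm/530nm) ratio of cleaved versus uncleaved CCF4-AM substrate, read after 2 h substrate loading. Cells were HCT116 carrying the p53-responsive beta-lactamase reporter, dosed 16 h at 37C, 5% CO2; CellTiter-Glo measured in parallel.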

[17] = ATG_XTT_Cytotoxicity: Cytotoxicity Assessment in the Attagene TRANS-FACTORIAL HepG2 Assay (AID 2283584; active = hit-call score of the fitted dose curve at least 0.9, where 1 is the maximum;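 as to AC50: XTT signal for cell number as viability in transfected HepG2 cells; cells exposed to compound for 24 h before reading; active means loss of viability signal versus DMSO baseline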)
Method in brief: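 24 h chemical exposure of reporter-transfected HepG2; XTT signal loss vs DMSO indicates cytotoxicity.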

[18] = read-out: Transforming Growth Factor (TGFB1), TGFB1 (gene 7040); experiment: LTEA_HepaRG_TGFB1: Life Technologies and Expression Analysis (LTEA) Assay for Transforming Growth Factor (TGFB1) Transporter using HepaRG (AID 2283533); details: mRNA level, 48 h; actives raise or lower the signal
Method in brief: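 Eight-point concentration-response (max 100 uM, half-log) in HepaRG under serum-free induction conditions, 48 h. TGFB1 mRNA by qRT-PCR, housekeeping-normalized.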

Measured: AC50

[N-]=[N+]=[N-]
active: [2] 94.4 µM | [4] 72.6 µM | [5] 50 µM | [6] 81.9 µM | [7] 80.7 µM
not listed: [17] | [18]
inactive: all other assays above

CCC(C)(C)c1ccc(O)cc1
not listed: [18]
inactive: all other assays above

c1nc[nH]n1
active: [2] 0.0948 µM
not listed: [11] | [13] | [18]
inactive: all other assays above

CC(Cl)(Cl)C(=O)O
inactive: [1] | [2] | [3] | [4] | [5] | [7] | [8] | [9]

Nc1ccc2ccccc2c1
active: [5] 9.29 µM | [7] 18.8 µM
not listed: [11] | [18]
inactive: all other assays above

ClC(Cl)c1ccccc1
inactive: [1] | [2] | [18] | [3] | [4] | [5] | [7] | [8] | [9] | [17]

CCOc1ccc(C(C)(C)COCc2cccc(Oc3ccccc3)c2)cc1
active: [7] 10.2 µM
not listed: [8] | [10] | [12] | [13] | [14] | [18]
inactive: all other assays above

CCC1(c2ccccc2)C(=O)N=C(O)NC1=O (stereo not drawn)
active: [7] 50 µM
not listed: [11] | [14] | [15] | [18]
inactive: all other assays above

c1cc2c3c(cccc3c1)CC2
not listed: [10] | [11] | [17] | [18]
inactive: all other assays above

CCOC(=O)c1ccccc1C(=O)OCC
not listed: [15] | [17] | [18]
inactive: all other assays above

ClC1=C(Cl)C2(Cl)C3C(Cl)C(Cl)CC3C1(Cl)C2(Cl)Cl (stereo not drawn)
inactive: [1] | [2] | [3] | [4] | [5] | [6] | [8] | [9] | [11] | [12] | [13] | [14] | [15] | [16]
active: [7] 2.81 µM | [17] 157 µM | [10] 61.5 µM and 80.2 µM | [11] 55.6 µM | [12] 86.1 µM | [13] 64.1 µM | [14] 86.4 µM | [15] 46.1 µM | [16] 63.5 µM

COCCOCCO
active: [7] 1.57 µM
inactive: [1] | [2] | [3] | [4] | [5] | [8] | [9]
